Pf growth 96h: P. falciparum growth inhibition at 96 hours; P. falciparum luciferase reporter growth, 96 h; Potency, µM (doses to about 28.7 µM), without a hit: top-dose activity change, negative = inhibition, hits mostly inhibitors; 6.9% of 320,000 active; note: % is set by controls: 0 for no effect and ±100 for the full control effect
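96 h incubation, 37 C, 5% CO2, of luciferase-reporter P. falciparum-infected RBCs (2% hematocrit, 0.05% parasitemia final) with test compounds; endpoint luminescence.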
AMA1-RON2 inh: disrupts binding of P. falciparum AMA1 to RON2; AlphaScreen AMA1-biotinylated RON2 peptide binding; Potency, µM (highest dose often 58.2 µM), for inactives: at the top dose activity change, negative = inhibition, usual class: inhibitors; 0.2% of 360,000 active; AID 720542;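 note: 0% = vehicle wells and -100% = peptide control; nearly all actives have a fitted effect of over 45% in size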
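AMA1 (3D7) with his tag at 25 nM final met compounds first, then biotinylated RON2 peptide at 25 nM; detection used donor plus acceptor beads, 10 µg/mL apiece, read by AlphaScreen after 30 min at room temperature.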
SARS PLpro yeast: inhibitors of SARS-CoV papain-like protease in yeast; AID 485353; 0.19% of 330,000 active; Potency, µM (series often up to 32.9 µM), without a hit: at the highest dose activity, positive = growth rescue, most hits filed as activators; S. cerevisiae expressing SARS-CoV PLpro, growth rescue; calls by dose curve; note: 0% is about no effect; nearly all actives have a fitted effect of over 55% in size
Pf growth 48h: P. falciparum growth inhibition at 48 hours (one generation); 5.9% of 310,000 active; P. falciparum luciferase growth in erythrocytes, 48 h; Potency, µM (titrated, usually from 28.7 µM), for inactives: at the highest dose activity change, negative = inhibition, most hits filed as inhibitors; note: % is set by controls: 0 for no effect and ±100 for the full control effect
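Luciferase-expressing parasites in RBCs, 2% Hct / 0.1% parasitemia final; RPMI 1640 + 0.5% Albumax; 37 C, 5% CO2, one generation; luminescence read-out, lower signal = inhibition.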
* = called active by the depositor; ! = not active in a repeat; [ ] = dose if it differs, or a comment. Most compounds without a hit are left out; they make up all but 9.4% or so of the library. Unless noted, calls come from the whole dose curve; as a rule, active = well fitted curve in the direction sought with a large enough effect; inconclusive = small, poorly fitted or top-dose-only effect, or another doubt; inactive = no such curve, though single readings can be large; an effect the other way counts as inactive or inconclusive. Potency is the fitted concentration of half-maximal effect.

COc1ccc(Cl)cc1CC=NNC(=O)c1ccncc1 was read as AMA1-RON2 inh 58%.
For CO[C@H]1C[C@@H]2CC[C@@H](C)[C@@](O)(O2)C(=O)C(=O)N2CCCC[C@H]2C(=O)O[C@H]([C@H](C)C[C@@H]2CC[C@@H](O)[C@H](OC)C2)CC(=O)[C@H](C)/C=C(\C)[C@@H](O)[C@@H](OC)C(=O)[C@H](C)C[C@H](C)/C=C/C=C/C=C/1C the results were Pf growth 96h 1.5µM* and Pf growth 48h 1.5µM*.
For CCOC(=O)Cn1c(=N)n(CCOc2ccc(OC)cc2)c2ccccc21 the results were AMA1-RON2 inh 6%, SARS PLpro yeast 20% and Pf growth 48h 8%.
Screening COc1cc(/C(C)=N/NC(=O)c2ccc(CSc3nncn3C)cc2)cc(OC)c1OC returned Pf growth 96h 13µM*, AMA1-RON2 inh 17%, SARS PLpro yeast 0% and Pf growth 48h -20%.
`COc1cc(-c2nc(Cc3c(F)cccc3Cl)no2)cc(OC)c1OC` gave Pf growth 96h inconclusive, AMA1-RON2 inh 26%, SARS PLpro yeast 5% and Pf growth 48h 12µM*.
`Cc1ccc(-c2nc(=S)c3c(n2Cc2ccco2)CC(C)(C)OC3)cc1` gave Pf growth 96h 8.3µM*, AMA1-RON2 inh 43%, SARS PLpro yeast 0% and Pf growth 48h inconclusive.
For O=C(NNC(=O)c1cccc(S(=O)(=O)N2CCc3ccccc32)c1)c1ccccc1 the results were Pf growth 96h -3%, AMA1-RON2 inh 52%, SARS PLpro yeast 3% and Pf growth 48h 2%.
For CC(=O)C1=C(O)C(=O)N(Cc2cccnc2)C1c1ccccc1 (stereo unspecified) the results were Pf growth 96h -9%, AMA1-RON2 inh 8%, SARS PLpro yeast 21% and Pf growth 48h 9%.
O=C(NCc1ccco1)c1ccc2nc3sc4c(c3c(=O)n2c1)CCCC4 was read as Pf growth 96h 1.9µM*, SARS PLpro yeast -4% and Pf growth 48h -72%.
CC[n+]1c(-c2ccccc2)c2cc(N)ccc2c2ccc(N)cc21 was read as Pf growth 96h 0.003µM*!, AMA1-RON2 inh -12% and Pf growth 48h 0.048µM*.
For Cc1ccc(S(=O)(=O)N2CCCCC2)cc1NC(=O)CCOc1ccccc1 the results were Pf growth 96h inconclusive, AMA1-RON2 inh 12%, SARS PLpro yeast inconclusive and Pf growth 48h -24%.
Cc1nc(N2CCN(c3ccccn3)CC2)c2c(C)c(C(=O)Nc3ccc(Br)cc3C)sc2n1 was read as Pf growth 96h -28%, AMA1-RON2 inh 13%, SARS PLpro yeast -19% and Pf growth 48h 2.9µM*.
Screening CC1(C)[C@H]2CC[C@]1(C)[C@@H](OC(=O)C[N+]1(C)CCOCC1)C2 returned Pf growth 96h -17%, AMA1-RON2 inh -15%, SARS PLpro yeast 0% and Pf growth 48h 0%.
`COc1cc2c(cc1OC)C(c1ccccc1N)=NCC2` gave Pf growth 96h 1µM*, AMA1-RON2 inh 3%, SARS PLpro yeast 0% and Pf growth 48h 2.9µM*.
Screening NC(=O)CCCn1c(C(=O)c2cc(Cl)c(N)c(Cl)c2)c2ccc([N+](=O)[O-])cc2[n+]1[O-] returned Pf growth 96h 9.3µM*, AMA1-RON2 inh -5%, SARS PLpro yeast 1% and Pf growth 48h inconclusive.
For COC(=O)C(NC(=O)CNS(=O)(=O)c1ccc(Br)cc1)c1ccccc1 (stereo unspecified) the results were Pf growth 96h 15%, AMA1-RON2 inh -1%, SARS PLpro yeast 3% and Pf growth 48h 10µM*.
For COc1ccc(NC(=O)COC(=O)C2CC(=O)N(c3ccc(OC(C)C)cc3)C2)cc1 (stereo unspecified) the results were Pf growth 96h -29%, AMA1-RON2 inh 5%, SARS PLpro yeast 0% and Pf growth 48h 22%.
CCN(CC)S(=O)(=O)c1cccc(NC(=O)Nc2cccc(C(F)(F)F)c2)c1 was read as Pf growth 96h 4.1µM*, AMA1-RON2 inh -5% and SARS PLpro yeast -2%.
Screening Cc1ccc(C(=O)N2CCN(C)CC2)cc1S(=O)(=O)N1CCCCCC1 returned Pf growth 96h 2.3µM*, AMA1-RON2 inh -9%, SARS PLpro yeast -3% and Pf growth 48h -28%.
For O=C(CSC1=NS(=O)(=O)c2cc(Cl)ccc2N1)NCCc1ccccc1 the results were Pf growth 96h 14%, AMA1-RON2 inh inconclusive, SARS PLpro yeast -2% and Pf growth 48h 4%.
CC(C)c1ccc(S(=O)(=O)N2CCN(C(=O)c3ccncc3)CC2)cc1 was read as Pf growth 96h inconclusive, AMA1-RON2 inh -6%, SARS PLpro yeast -1% and Pf growth 48h inconclusive.
C=CCn1c(Cc2cccs2)nnc1SCC(=O)Nc1ccc(C(=O)OCC)cc1 was read as Pf growth 96h inconclusive, AMA1-RON2 inh 27%, SARS PLpro yeast -8% and Pf growth 48h -47%.
O=C1N(Cc2cccnc2)C[C@@H]2C[C@@H](c3cccc(OCc4ccccc4)c3)N3CCC[C@@]123 was read as Pf growth 96h inconclusive, AMA1-RON2 inh -2%, SARS PLpro yeast 0% and Pf growth 48h inconclusive.
CCN(CC)S(=O)(=O)c1ccc2oc(C(=O)NCC3COc4ccccc4O3)c(C)c2c1 (stereo unspecified) was read as Pf growth 96h inconclusive, AMA1-RON2 inh -16%, SARS PLpro yeast -4% and Pf growth 48h 10µM*.
For Cc1nn2c(NCCCn3ccnc3)cc(C(C)C)nc2c1-c1ccccc1 the results were Pf growth 96h 8.3µM*, AMA1-RON2 inh 1%, SARS PLpro yeast 0% and Pf growth 48h 2.1µM*.
Screening CCOc1ccc(NC(=O)CSc2nc3ccccc3nc2N2CC(C)OC(C)C2)cc1 (stereo unspecified) returned Pf growth 96h 9.3µM*, AMA1-RON2 inh 28%, SARS PLpro yeast 4% and Pf growth 48h inconclusive.
For CN(C)c1ccc(-c2cccc(C3CC=CC4C3C(=O)N(Cc3ccccc3)C4c3ccc4ccccc4c3)c2)cc1 (stereo unspecified) the results were Pf growth 96h inconclusive, AMA1-RON2 inh -16%, SARS PLpro yeast 2% and Pf growth 48h 9.3µM*.
`O=C(Nc1nc(-c2ccccc2)cs1)c1cccnc1` gave AMA1-RON2 inh 14%, SARS PLpro yeast 9% and Pf growth 48h -30%.
For O=C(c1ccc(S(=O)(=O)NCc2ccco2)cc1)N1CCN(c2ccc(F)cc2)CC1 the results were Pf growth 96h inconclusive, AMA1-RON2 inh -9%, SARS PLpro yeast -3% and Pf growth 48h inconclusive.
Screening Cc1ccccc1NC(=O)CC1SC(=O)N(c2ccccc2)C1=O (stereo unspecified) returned AMA1-RON2 inh 74%, SARS PLpro yeast -14% and Pf growth 48h 57%.
Screening O=C(NCCN1C(=O)C2C3C=CC(C3)C2C1=O)Nc1ccccc1 (stereo unspecified) returned Pf growth 96h inconclusive, AMA1-RON2 inh 7% and SARS PLpro yeast 2%.
`CC(C)CNC(=O)c1cc([N+](=O)[O-])ccc1N1CCCCC1` gave Pf growth 96h 6%, AMA1-RON2 inh 0%, SARS PLpro yeast 0% and Pf growth 48h 5%.
For COc1ccc(N(C(=O)c2cnsn2)C(C(=O)NC2CCCCC2)c2ccncc2)cc1 (stereo unspecified) the results were Pf growth 96h inconclusive, AMA1-RON2 inh 4%, SARS PLpro yeast -1% and Pf growth 48h -8%.
For COc1cc(NC(=O)c2cccnc2)ccc1NC(=O)c1ccccc1Cl the results were Pf growth 96h 1%, AMA1-RON2 inh -1%, SARS PLpro yeast -2% and Pf growth 48h -2%.

Screens: PubChem, National Center for Advancing Translational Sciences (NCATS)
